Experiment [1] deals with Glucocorticoid receptor (Homo sapiens) (UniProt P04150). The experiment is described as follows: qHTS assay for small molecule agonists of glucocorticoid receptor signaling (AID 588532; active = well fitted curve in the direction sought with a large enough effect in the signal ratio, with a control signal flat; the % refers to the signal ratio;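 also: 100% = dexamethasone at 0.1 µM and 0% = DMSO only wells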). The note with it: HeLa MMTV-bla, beta-lactamase ratio, agonist, 18 h; stronger effect = higher value; percent of dexamethasone control, DMSO zero. In short, it runs like this: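 Cells were plated and rested 3-5 h at 37 C, compounds were added in titration and incubated 18 h, then CCF4 substrate was loaded for 2 h at RT before reading blue/green fluorescence. EC50 came from Hill-equation fitting.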
Sequence of Glucocorticoid receptor (Homo sapiens) (P04150 whole entry, looked up): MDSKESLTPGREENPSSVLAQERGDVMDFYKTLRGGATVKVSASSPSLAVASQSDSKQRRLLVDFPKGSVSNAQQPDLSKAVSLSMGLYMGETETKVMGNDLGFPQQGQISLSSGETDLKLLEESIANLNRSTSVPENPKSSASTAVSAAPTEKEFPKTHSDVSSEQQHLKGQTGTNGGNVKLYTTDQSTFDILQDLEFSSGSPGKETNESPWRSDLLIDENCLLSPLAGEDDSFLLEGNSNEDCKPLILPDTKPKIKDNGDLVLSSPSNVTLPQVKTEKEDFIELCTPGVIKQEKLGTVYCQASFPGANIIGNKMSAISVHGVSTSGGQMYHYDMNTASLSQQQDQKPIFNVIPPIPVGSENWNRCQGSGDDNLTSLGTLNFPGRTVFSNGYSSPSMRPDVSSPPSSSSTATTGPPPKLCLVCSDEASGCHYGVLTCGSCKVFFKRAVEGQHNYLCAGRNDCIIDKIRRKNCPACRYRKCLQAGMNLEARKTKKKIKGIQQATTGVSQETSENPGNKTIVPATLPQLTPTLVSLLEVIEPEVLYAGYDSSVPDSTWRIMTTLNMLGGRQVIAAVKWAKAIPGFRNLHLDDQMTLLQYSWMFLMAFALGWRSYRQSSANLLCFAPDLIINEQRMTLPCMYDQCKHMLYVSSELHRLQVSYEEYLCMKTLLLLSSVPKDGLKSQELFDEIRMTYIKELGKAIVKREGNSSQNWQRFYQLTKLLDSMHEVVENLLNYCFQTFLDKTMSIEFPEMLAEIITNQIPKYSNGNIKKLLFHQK
On the technique in general: In qHTS, concentration-response curves come from the screen itself.

Experiment [2] has the same target. In words: qHTS assay for small molecule antagonists of glucocorticoid receptor signaling (AID 588533; active = well fitted inhibition curve with a large enough effect in the signal ratio, with a control signal flat, not every such curve was filed as active; the % refers to the signal ratio; also: % is scaled to controls: 0 for no effect and ±100 for the full control effect). The note with it: HeLa MMTV-bla, GRE beta-lactamase ratio, antagonist mode, 18 h; series mostly up to 76.8 µM. In short, it runs like this: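 Antagonist-mode qHTS: compound titrations added to GRE-bla HeLa cells, then dexamethasone 2 nM final; 18 h, 37 C. CCF4 FRET fluorescence normalized to dexamethasone and DMSO; IC50 from Hill fit.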

A short description of experiment [3]: qHTS assay for small molecule antagonists of peroxisome proliferator-activated receptor delta signaling (AID 588535; active = well fitted inhibition curve with a large enough effect in the signal ratio, with a control signal flat, not every such curve was filed as active; the % refers to the signal ratio;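 as to max response: cells co-treated with a PPAR-delta agonist as stimulator during compound exposure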). As to conditions: HEK293T PPARd-UAS-bla, beta-lactamase FRET ratio, 18 h; 460 nm channel. In short, it runs like this: (§1)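 Beta-lactamase reporter read-out (405 nm excitation, 460/530 nm emission) after CCF4 loading for 2 hrs at RT. HEK293T PPAR-delta-UAS-bla cells, 2% charcoal/dextran FBS, compounds for 18 hrs at 37 C. Hill fit gave IC50 and efficacy.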

Experiment [4] concerns the target Peroxisome proliferator-activated receptor delta (Homo sapiens) (UniProt Q03181). Described as above. The note with it: HEK293T PPARd-UAS-bla, beta-lactamase FRET ratio, 18 h; series mostly up to 76.7 µM. The procedure, abridged: as §1
For experiment [5], the target named is Peroxisome proliferator-activated receptor gamma (Homo sapiens) (UniProt P37231). In words: qHTS assay for small molecule agonists of peroxisome proliferator-activated receptor gamma signaling (AID 588536; active = well fitted curve in the direction sought with a large enough effect in the signal ratio, with a control signal flat, not every such curve was filed as active; the % refers to the signal ratio;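 also: 0% = DMSO basal wells and 100% = rosiglitazone at 2 µM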). The note with it: HEK293 PPARg-UAS-bla, beta-lactamase ratio, 16 h, percent of rosiglitazone response, DMSO as zero; series mostly up to 76.7 µM. The procedure, abridged:
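Cells were plated and held 6–6.5 h at 37 C, then compounds were added as a titration series. After a further 16 h, CCF4 dye was loaded for 2 h at room temperature and emission at 460/530 nm recorded.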

Experiment [6] addresses Vitamin D3 receptor (Homo sapiens) (UniProt P11473). The experiment is described as follows: qHTS assay for small molecule antagonists of vitamin D receptor signaling (AID 588541).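 Also: receptor activated by calcitriol during compound treatment; % is scaled to controls: 0 for no effect and ±100 for the full control effect.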 As to conditions: HEK293T VDR-UAS-bla, beta-lactamase ratio, antagonist mode; series mostly up to 76.7 µM. The procedure, abridged:
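VDR-UAS-bla HEK293T cells in 2% charcoal-stripped FBS were stimulated with 1-alpha,25-dihydroxyvitamin D3 (3 nM final) plus compound for 16 h at 37 C. The beta-lactamase CCF4 readout was normalized to 50 nM agonist and DMSO, and Hill fits gave IC50.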

The target is the same in experiment [7]. In words: qHTS assay for small molecule agonists of vitamin D receptor signaling (AID 588543).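 Also: 0% = DMSO basal and 100% = reference agonist control.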 The note with it: HEK293T VDR-UAS-bla, beta-lactamase ratio, 16 h; series mostly up to 76.8 µM. The procedure, abridged:
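Reporter cells (HEK293T, VDR-UAS-bla) were seeded in medium with 2% charcoal-stripped serum and incubated 5 h, then compounds in concentration series were added for 16 h at 37 °C. Stimulation was scaled between DMSO basal and 50 nM 1α,25-dihydroxyvitamin D3.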

The nature of experiment [8]: qHTS assay for small molecule agonists of retinoid X receptor alpha signaling (AID 588544).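 As to activation: 0% = DMSO basal wells and 100% = reference agonist.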 The note with it: HEK293T RXRa-UAS-bla, beta-lactamase reporter, 18 h; 530 nm emission.
Experiment [9] has as its target Retinoic acid receptor RXR-alpha (Homo sapiens) (UniProt P19793). The description is as above. As to conditions: HEK293T RXRa-UAS-bla, beta-lactamase reporter, 18 h; series mostly up to 76.7 µM.
A short description of experiment [10]: qHTS assay for small molecule antagonists of retinoid X receptor alpha signaling (AID 588546; active = well fitted inhibition curve with a large enough effect in the signal ratio, with a control signal flat, not every such curve was filed as active; the % refers to the signal ratio;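 also: cells stimulated with 9-cis-retinoic acid as agonist; % is scaled to controls: 0 for no effect and ±100 for the full control effect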). The note with it: HEK293T RXRa-UAS-bla, beta-lactamase ratio, antagonist mode; measured here: W530 green channel, cytotoxicity proxy. The procedure, abridged:
(§2)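 Beta-lactamase reporter inhibition, read as CCF4 fluorescence ratio (ex 405, em 460/530 nm) after 2 h at RT. HEK293T UAS-bla cells, 2500/well, were stimulated with 9-cis-RA at 500 or 100 nM final alongside test compound for 18 h at 37 C.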

Experiment [11] deals with Retinoic acid receptor RXR-alpha (Homo sapiens) (UniProt P19793). Described as above. The note with it: HEK293T RXRa-UAS-bla, beta-lactamase ratio, antagonist mode. In short, it runs like this: as §2
Sequence of Retinoic acid receptor RXR-alpha (Homo sapiens) (P19793 whole entry, looked up): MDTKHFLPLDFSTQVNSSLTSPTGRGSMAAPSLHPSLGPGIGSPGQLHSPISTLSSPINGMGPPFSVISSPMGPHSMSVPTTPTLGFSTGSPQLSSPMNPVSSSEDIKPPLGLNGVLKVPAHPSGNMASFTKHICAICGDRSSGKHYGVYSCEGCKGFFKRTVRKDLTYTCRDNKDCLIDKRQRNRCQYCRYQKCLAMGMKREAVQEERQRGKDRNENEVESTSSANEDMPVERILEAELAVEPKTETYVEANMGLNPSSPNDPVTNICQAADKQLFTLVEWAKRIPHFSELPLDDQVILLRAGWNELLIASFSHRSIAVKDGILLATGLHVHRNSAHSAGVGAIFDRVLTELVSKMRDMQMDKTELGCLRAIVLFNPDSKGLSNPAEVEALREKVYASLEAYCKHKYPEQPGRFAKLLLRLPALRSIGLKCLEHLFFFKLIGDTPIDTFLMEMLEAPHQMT
Experiment [12] concerns the target Voltage-gated inwardly rectifying potassium channel KCNH2 (Homo sapiens) (UniProt Q12809). In words: qHTS Assay for Small Molecule Inhibitors of the Human hERG Channel Activity (AID 588834; active = well fitted inhibition curve with a large enough effect;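 also: top concentration of the series differs between compounds; % is scaled to controls: 0 for no effect and ±100 for the full control effect; lower thallium flux fluorescence means stronger hERG block; nearly all actives have a fitted effect of over 50% in size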). The note with it: U2OS BacMam hERG, FluxOR thallium flux fluorescence; series mostly up to 92.2 µM. In short, it runs like this: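 Step 1: BacMam hERG transduction of U2OS, 4 hrs RT. Step 2: overnight 37 °C, plate 2000 cells/well, 4 hr. Step 3: FluxOR load, compound 10 min, stimulate, read fluorescence.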

Experiment [13] in a line: qHTS assay for small molecule agonists of the antioxidant response element (ARE) signaling pathway (AID 651741; active = well fitted activation curve with a large enough effect in the signal ratio; the % refers to the signal ratio; also: % of control where 0% means no effect). As to conditions: HepG2 ARE-bla reporter, beta-lactamase FRET ratio, 16 h; series mostly up to 96 µM. The procedure, abridged:
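HepG2 ARE-bla reporter cells, 2,000/well; 5 h settle at 37 C/5% CO2; compound pin transfer (23 nL, DMSO); 16 h at 37 C; LiveBLAzer B/G FRET substrate, 2 h RT; fluorescence intensity read.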

Experiment [14] is described as follows: qHTS assay for small molecule activators of the p53 signaling pathway (AID 651743; active = well fitted activation curve with a large enough effect in the signal ratio, not every such curve was filed as active; the % refers to the signal ratio; also: % of control where 0% means no effect). As to conditions: HCT-116 p53RE-bla, beta-lactamase FRET ratio, 16 h; stronger effect = higher value. In short, it runs like this:
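Reporter: beta-lactamase driven by p53 response elements, stably integrated in HCT-116 cells. Cells seeded at 4,000/well, 5 h preincubation, compound (DMSO) 16 h at 37 C; B/G FRET substrate 2 h RT; fluorescence intensity read.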

For experiment [15], the target named is Thyroid hormone receptor beta (Homo sapiens) (UniProt P10828). In words: qHTS assay for small molecule agonists of thyroid hormone receptor beta signaling (AID 588545). The note with it: TR-UAS-bla GripTite HEK 293, beta-lactamase ratio, agonist mode, 18 h, percent of T3 response, DMSO as zero; series mostly up to 76.7 µM. In short, it runs like this:
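Agonist activity was read as beta-lactamase CCF4 fluorescence (405 ex, 460/530 em), scaled between DMSO (0%) and 10 nM T3 (100%), then Hill-fitted for EC50 and efficacy. HEK 293 TR-UAS-bla cells in 2% charcoal/dextran FBS medium were exposed 18 h at 37 C.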

Experiment [16] shares this target. In words: qHTS assay for small molecule antagonists of thyroid hormone receptor beta signaling (AID 588547; active = well fitted inhibition curve with a large enough effect in the signal ratio, with a control signal flat, not every such curve was filed as active; the % refers to the signal ratio;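 also: cells stimulated with 0.4 nM T3 agonist during compound exposure; % is scaled to controls: 0 for no effect and ±100 for the full control effect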). The note with it: TR-UAS-bla HEK293, beta-lactamase ratio, antagonist mode, 18 h. The procedure, abridged:
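TR-UAS-bla GripTite HEK293 cells in 2% charcoal/dextran FBS medium; compounds 0.59 nM to 92 uM with T3 at 0.4nM final, 18 h at 37 C. Beta-lactamase read by CCF4 fluorescence (460/530 nm); Hill fits gave IC50 and efficacy.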

A short description of experiment [17]: qHTS assay for small molecule activators of the nuclear factor-kappa B (NF-kB) signaling pathway (AID 651749; active = well fitted activation curve with a large enough effect in the signal ratio; the % refers to the signal ratio; also: % of control where 0% means no effect). As to conditions: NF-kB-bla ME-180 cells, beta-lactamase FRET ratio, 16 h; stronger effect = higher value. In short, it runs like this:
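NF-kB-bla ME-180 cells, 2,000/well; 23 nL compound or DMSO pinned; 16 hr, 37C/5% CO2; beta-lactamase FRET read-out.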

The target in experiment [18] is Peroxisome proliferator-activated receptor gamma (Homo sapiens) (UniProt P37231). In words: qHTS assay for small molecule antagonists of peroxisome proliferator-activated receptor gamma signaling (AID 588537; active = well fitted inhibition curve with a large enough effect in the signal ratio, with a control signal flat, not every such curve was filed as active; the % refers to the signal ratio;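 also: reporter cells co-stimulated with 50 nM rosiglitazone agonist during compound treatment; % of control where 0% means no effect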). The note with it: HEK293 PPARg-UAS-bla, beta-lactamase ratio, antagonist mode; series mostly up to 76.8 µM. In short, it runs like this:
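Read-out: CCF4 fluorescence (ex 405, em 460/530 nm) after 2 h at RT. Cells were HEK293 carrying a UAS-bla reporter and treated 16 h at 37 C with compound plus rosiglitazone (50 nM final). Normalized to rosiglitazone and DMSO.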

Here are results for 7 compounds from PubChem BioAssay (NCATS).

Several values for one entry are separate records, joined by “and”; a condition that tells them apart may be missing. Identical values can stand only once. Results filed as inconclusive are left out. Activity calls are given as the source filed them. Unless noted, calls follow the shape of the full dose curve.

Sequence of Peroxisome proliferator-activated receptor delta (Homo sapiens) (Q03181 whole entry, looked up): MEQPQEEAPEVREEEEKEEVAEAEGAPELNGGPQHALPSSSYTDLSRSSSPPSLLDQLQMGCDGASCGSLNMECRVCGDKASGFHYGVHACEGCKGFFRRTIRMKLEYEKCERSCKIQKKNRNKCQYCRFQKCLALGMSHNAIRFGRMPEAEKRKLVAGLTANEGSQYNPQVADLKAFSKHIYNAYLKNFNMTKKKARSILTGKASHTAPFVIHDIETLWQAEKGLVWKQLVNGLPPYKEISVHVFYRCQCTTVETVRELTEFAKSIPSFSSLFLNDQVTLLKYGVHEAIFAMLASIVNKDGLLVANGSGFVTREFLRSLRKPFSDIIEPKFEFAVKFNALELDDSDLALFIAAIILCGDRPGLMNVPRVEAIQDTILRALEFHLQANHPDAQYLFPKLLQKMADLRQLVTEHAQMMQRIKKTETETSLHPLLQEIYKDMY
Sequence of Peroxisome proliferator-activated receptor gamma (Homo sapiens) (P37231 whole entry, looked up): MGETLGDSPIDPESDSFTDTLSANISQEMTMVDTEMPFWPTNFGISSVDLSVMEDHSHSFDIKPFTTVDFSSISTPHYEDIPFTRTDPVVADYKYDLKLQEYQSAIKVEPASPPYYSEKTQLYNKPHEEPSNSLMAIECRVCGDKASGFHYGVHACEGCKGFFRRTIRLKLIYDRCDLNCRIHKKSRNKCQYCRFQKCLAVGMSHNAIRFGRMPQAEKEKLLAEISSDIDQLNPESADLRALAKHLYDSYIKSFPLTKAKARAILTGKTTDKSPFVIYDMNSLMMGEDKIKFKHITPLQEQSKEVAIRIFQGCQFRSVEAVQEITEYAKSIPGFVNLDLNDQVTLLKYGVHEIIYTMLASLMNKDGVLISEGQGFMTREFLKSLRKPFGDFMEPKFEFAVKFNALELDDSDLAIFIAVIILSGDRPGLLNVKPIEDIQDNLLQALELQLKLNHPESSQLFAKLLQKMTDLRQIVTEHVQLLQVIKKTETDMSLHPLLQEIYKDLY
Sequence of Vitamin D3 receptor (Homo sapiens) (P11473 whole entry, looked up): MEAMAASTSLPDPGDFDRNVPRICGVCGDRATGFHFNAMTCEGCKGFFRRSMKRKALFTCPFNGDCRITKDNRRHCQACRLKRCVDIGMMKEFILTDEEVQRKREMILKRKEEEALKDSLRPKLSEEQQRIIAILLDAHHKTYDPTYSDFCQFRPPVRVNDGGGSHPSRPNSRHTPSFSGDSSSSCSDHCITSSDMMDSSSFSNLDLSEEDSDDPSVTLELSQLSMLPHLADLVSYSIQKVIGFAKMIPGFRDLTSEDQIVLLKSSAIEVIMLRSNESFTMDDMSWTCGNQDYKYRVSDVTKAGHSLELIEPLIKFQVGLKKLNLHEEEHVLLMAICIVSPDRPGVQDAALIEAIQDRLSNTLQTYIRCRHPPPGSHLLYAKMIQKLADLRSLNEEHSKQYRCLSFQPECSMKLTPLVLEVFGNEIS
Sequence of Thyroid hormone receptor beta (Homo sapiens) (P10828 whole entry, looked up): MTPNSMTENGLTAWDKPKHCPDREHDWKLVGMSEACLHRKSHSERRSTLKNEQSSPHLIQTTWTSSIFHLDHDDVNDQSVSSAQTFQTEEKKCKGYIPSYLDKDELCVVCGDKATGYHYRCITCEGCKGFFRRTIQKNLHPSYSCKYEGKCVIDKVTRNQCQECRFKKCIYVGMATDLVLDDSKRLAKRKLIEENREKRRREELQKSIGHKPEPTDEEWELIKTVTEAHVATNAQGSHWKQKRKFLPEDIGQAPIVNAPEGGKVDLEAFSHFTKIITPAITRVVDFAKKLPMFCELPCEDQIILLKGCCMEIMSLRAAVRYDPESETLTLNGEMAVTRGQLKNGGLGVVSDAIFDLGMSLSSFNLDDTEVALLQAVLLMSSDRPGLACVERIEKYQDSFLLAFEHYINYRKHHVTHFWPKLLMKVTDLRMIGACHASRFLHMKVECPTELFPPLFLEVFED
Sequence of Voltage-gated inwardly rectifying potassium channel KCNH2 (Homo sapiens) (Q12809 whole entry, looked up): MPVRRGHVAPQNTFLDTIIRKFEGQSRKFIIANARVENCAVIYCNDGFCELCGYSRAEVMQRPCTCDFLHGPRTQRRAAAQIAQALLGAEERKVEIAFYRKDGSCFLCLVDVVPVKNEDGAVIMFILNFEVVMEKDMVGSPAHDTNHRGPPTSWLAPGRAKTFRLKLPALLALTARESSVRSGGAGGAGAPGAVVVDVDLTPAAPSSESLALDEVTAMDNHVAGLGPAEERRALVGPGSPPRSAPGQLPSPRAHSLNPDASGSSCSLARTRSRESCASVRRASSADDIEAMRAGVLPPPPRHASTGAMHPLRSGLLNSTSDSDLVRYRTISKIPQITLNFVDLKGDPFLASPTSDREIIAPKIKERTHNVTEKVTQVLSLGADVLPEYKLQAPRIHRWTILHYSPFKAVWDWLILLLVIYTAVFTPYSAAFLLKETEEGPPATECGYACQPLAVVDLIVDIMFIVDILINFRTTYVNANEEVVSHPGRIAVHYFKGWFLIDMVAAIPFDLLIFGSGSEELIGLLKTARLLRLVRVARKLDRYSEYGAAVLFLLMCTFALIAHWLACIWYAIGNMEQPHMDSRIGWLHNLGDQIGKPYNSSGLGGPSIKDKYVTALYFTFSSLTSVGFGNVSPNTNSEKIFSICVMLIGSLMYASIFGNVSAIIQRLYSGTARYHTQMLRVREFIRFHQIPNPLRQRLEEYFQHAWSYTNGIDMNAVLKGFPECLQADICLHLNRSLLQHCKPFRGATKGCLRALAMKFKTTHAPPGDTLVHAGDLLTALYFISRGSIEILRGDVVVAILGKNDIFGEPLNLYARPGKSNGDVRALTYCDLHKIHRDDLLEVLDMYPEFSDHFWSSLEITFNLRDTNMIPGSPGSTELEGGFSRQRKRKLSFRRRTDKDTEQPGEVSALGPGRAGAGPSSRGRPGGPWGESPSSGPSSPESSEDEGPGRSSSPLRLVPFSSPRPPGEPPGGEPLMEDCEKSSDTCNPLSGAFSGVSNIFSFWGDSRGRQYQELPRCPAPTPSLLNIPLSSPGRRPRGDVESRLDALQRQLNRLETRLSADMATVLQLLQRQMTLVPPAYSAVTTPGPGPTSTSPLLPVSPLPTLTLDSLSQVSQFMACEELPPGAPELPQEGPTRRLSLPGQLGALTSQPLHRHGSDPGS

On to `Clc1cc(Cl)cc(Cl)c1`, for which the activation in experiment [1] was 5.2% (inactive); in [14], -2.32% (inactive). Further, the result in experiment [2], in experiment [5], in experiment [6], in [7] and in experiment [9] was inactive. Besides, the max response in experiment [3] is -6.75%; in [8] it was -9.27%; in experiment [10], -4.96%; in [11], 2.45% (inactive). The Potency entry in [4], in [12] and in experiment [13] was “inactive” in each case.
For the compound `C[C@@H]1O[C@@H](O[C@@H]2[C@@H](O)[C@H](OCCc3ccc(O)c(O)c3)O[C@H](CO[C@@H]3O[C@H](CO)[C@@H](O)[C@H](O)[C@H]3O)[C@H]2OC(=O)/C=C/c2ccc(O)c(O)c2)[C@H](O)[C@H](O)[C@H]1O`, the figures for the activation in [1], in experiment [14] and in experiment [17] were 2.75% (inactive), -0.671% (inactive) and -0.414% (inactive), respectively. For the same compound, the outcome in experiment [2], in experiment [5], in experiment [6], in experiment [7], in experiment [9] and in experiment [15] was inactive. In addition, the max response in experiment [3] was 20.8%; in experiment [8] it was 0.999%; in experiment [10], -0.609%; in experiment [11], -6.94% (inactive). Also, the Potency result in experiment [4], in [12] and in experiment [13] was “inactive” each time. Moreover, the activity change % (negative = inhibition) in experiment [16] was 4.68% (inactive).
As for `Cc1cc(C)cc(O)c1`, the activation was -1.28% (inactive) in [1] and -2.15% (inactive) in experiment [14]. In addition, the outcome in experiment [2], in [5], in experiment [6], in [7] and in experiment [15] was inactive. Moreover, the max response in [3] was 32.1%; in experiment [8], 0.806%; in experiment [10], -5.75%; in experiment [11] it was 24.6% (inactive). Further, the Potency entry in experiment [4], in experiment [12] and in experiment [13] was “inactive” throughout. The activity change % (negative = inhibition) in experiment [16] was 2.53% (inactive).
In the case of `C=CC(=O)NC(C)C`, the activation in experiment [1] is 2.34% (inactive); in experiment [14] it was -0.785% (inactive); in experiment [17] it was 0.588% (inactive). Further, the outcome in experiment [2], in experiment [5], in experiment [18], in experiment [6], in experiment [7] and in experiment [9] was inactive. The outcome in experiment [15] was inactive. In addition, the max response in experiment [3] is -15.9%; in experiment [8], -3.51%; in experiment [10] it was 5.01%; in experiment [11], 0.568% (inactive). In addition, the Potency result in experiment [4] is “inactive”. Also, the activity change % (negative = inhibition) in experiment [16] is -0.537% (inactive).
`CCCCCCC=O`: the activation was -0.214% (inactive) in experiment [1], 0.659% (inactive) in experiment [14] and -0.682% (inactive) in experiment [17]. Moreover, the result in experiment [2], in experiment [5], in experiment [18], in experiment [6], in experiment [7] and in experiment [9] was inactive. Besides, the outcome in experiment [15] was inactive. The max response in experiment [3] was -42.7%; in experiment [8], -2.47%; in experiment [10], 9.36%. The Potency entry in [4], in [12] and in experiment [13] was “inactive” in each case. Also, the activity change % (negative = inhibition) in experiment [16] is -17.7% (inactive).
Consider `Cc1cccc([N+](=O)[O-])c1C(=O)O`, for which the activation in experiment [1] is 4.26% (inactive); in experiment [14] it was -3.44% (inactive). The result in experiment [2], in [5], in experiment [6], in experiment [7], in experiment [9] and in [15] was inactive. Moreover, the max response in [3] is 7.62%; in [8], -20.5%; in experiment [10] it was -4.5%; in experiment [11], -0.976% (inactive). Further, the Potency entry in [4], in experiment [12] and in experiment [13] was “inactive” in each case. Besides, in experiment [16], the activity change % (negative = inhibition) was 13.9% (inactive).
For `NC(=S)NNC(N)=S`, the activation is -4.1% (inactive) and -4.08% (inactive) in [1]; 1.05% (inactive) and -1.18% (inactive) in experiment [14]; -0.0609% (inactive) and -1.04% (inactive) in experiment [17]. The outcome in [2], in experiment [5], in [18], in [9] and in [15] was inactive. For the same compound, the max response in experiment [3] is -7.61% and 32%; in experiment [8] it was -14.7% and -3.73%; in experiment [10], -7.09%; in experiment [11], -19.9% (inactive). In addition, the Potency entry in experiment [4] and in experiment [13] was “inactive” throughout. Moreover, the activity change % (negative = inhibition) in experiment [16] was -0.459% (inactive) and 12.6% (inactive).
